These results are taken from PubChem BioAssay (Tox21).

Molecules are shown by their SMILES. Records with an inconclusive call do not appear. A number with no mark means an inactive call. Active and inactive are the calls of the source. Unless noted, the call rests on the fitted dose curve; in most records, active means well fitted curve in the direction sought with a large enough effect in the repeat runs; inconclusive means weak or mixed curves; inactive means no such curve, though single readings can be large; an effect the other way counts as inactive or inconclusive.

A short description of experiment [1]: qHTS assay to identify small molecule agonists of the RXR signaling pathway - cell viability counter screen (AID 1159529). Further: series mostly up to about 77 µM; nearly all actives have a fitted effect of over 50% in size. The essentials:
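CellTiter-Glo luminescence gave viability in the wells also read for beta-lactamase. Cells (RXR-alpha-UAS-bla HEK 293T, 2% charcoal-stripped FBS medium) had 5 hr plating, then 16 hr compound exposure at 37 C; tetraoctyl ammonium bromide served as positive control.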

Experiment [2] is described as follows: qHTS assay to identify small molecule agonists of the retinoic acid receptor (RAR) signaling pathway (AID 1159553). The essentials:
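Reporter readout comes from luciferase under RARE control in C3RL4 cells; compound exposure lasts 6 hr at 37 C in 5% CO2, and luminescence is recorded following a 30 min room-temperature incubation with reagent.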

The nature of experiment [3]: qHTS assay to identify small molecule antagonists of the estrogen related receptor (ERR) signaling pathway from Tox21 library - cell viability counter screen (AID 1224834). Further: nearly all actives have a fitted effect of over 30% in size. Further: potency means the concentration at half of the fitted maximal effect. The essentials: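 After 17.5 h of compound exposure at 37 C, ERR cells are incubated with CellTiter-Fluor for 30 min and fluorescence intensity serves as the viability measure.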
The nature of experiment [4]: qHTS assay to identify small molecule agonists of the constitutive androstane receptor (CAR) signaling pathway - cell viability counter screen (AID 1224836). Further: series mostly up to about 92 µM; nearly all actives have a fitted effect of over 45% in size. Put shortly:
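Cell viability multiplexed with the CAR agonist screen: CellTiter-Fluor fluorescence after 23 hr at 37 C. HepG2-CYP2B6-hCAR cells got compounds at 15 concentrations with PK11195 at 0.75 uM final.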

The nature of experiment [5]: qHTS assay to identify small molecule antagonists of the constitutive androstane receptor (CAR) signaling pathway - cell viability counter screen (AID 1224837). Further: series mostly up to about 92 µM; nearly all actives have a fitted effect of over 45% in size. Put shortly: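 Counter screen run in HepG2-CYP2B6-hCAR cells: 4 hr settle, compound titration (15 concentrations) with 50 nM CITCO, 23 hr at 37 C/5% CO2, CellTiter-Fluor fluorescence.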
Experiment [6] concerns the target Nuclear receptor subfamily 1 group I member 3 (Homo sapiens) (UniProt Q14994). In words: qHTS assay to identify small molecule antagonists of the constitutive androstane receptor (CAR) signaling pathway (AID 1224838).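 Further: HepG2 cells stably expressing hCAR with CYP2B6 luciferase reporter stimulated by CITCO; nearly all actives have a fitted effect of over 40% in size.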 The essentials:
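Cell line: HepG2 double-stable for hCAR and CYP2B6-2.2kb reporter. Agonist: CITCO, 50 nM final. Compounds: 15 concentrations, 24 h, 37 C. Detection: ONE-Glo luminescence.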

Experiment [7] has the same target. Nature of the experiment: qHTS assay to identify small molecule agonists of the constitutive androstane receptor (CAR) signaling pathway (AID 1224839).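 Further: HepG2 cells stably carrying human CAR and a CYP2B6 luciferase reporter; series mostly up to about 92 µM; nearly all actives have a fitted effect of over 15% in size.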 Put shortly:
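Luminescent ONE-Glo read-out after 24 hr, 37 C exposure of double-stable HepG2-CYP2B6-hCAR reporter cells to a 15-point compound series, in the presence of 0.75 uM PK11195 (final).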

Experiment [8] is described as follows: qHTS assay to identify small molecule antagonists of the estrogen related receptor signaling pathway with the pleiotropic PPARgamma coactivator (PGC) from Tox21 10K library - cell viability counter screen (AID 1224840; active means well fitted cell-killing curve with a large enough effect in the repeat runs, not every such curve was filed as active; further: nearly all actives have a fitted effect of over 40% in size). The essentials:
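Following seeding of 2,000 PGC/ERR cells/well and 6 hours' incubation, test compounds were delivered in DMSO. The plates then sat 17.5 hours at 37 C before a fluorogenic live-cell protease reagent (CellTiter-Fluor) was read after 30 min.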

The nature of experiment [9]: qHTS assay to identify small molecule antagonists of the estrogen related receptor signaling pathway with the pleiotropic PPARgamma coactivator (PGC) from Tox21 10K library (AID 1224841; call rule not given here; further: actives are mostly falling curves and most rising ones were filed inactive; nearly all actives have a fitted effect of over 50% in size; further: potency means the concentration at half of the fitted maximal effect). The essentials:
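qHTS antagonist format: PGC/ERR cells, 2k/well, compound in DMSO by pin transfer after 6 h attachment, 18 h treatment at 37 C, One-Glo luminescence read at 30 min.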

Experiment [10] can be described thus: qHTS assay to identify small molecule agonists of the estrogen related receptor signaling pathway with the pleiotropic PPARgamma coactivator (PGC) from Tox21 10K library (AID 1224842). Further: nearly all actives have a fitted effect of over 15% in size. Put shortly:
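PGC/ERR reporter cell line, 2,000 cells per well, incubated 6 h at 37 C before 23 nL compound in DMSO was added. After 18 h at 37 C, One-Glo luminescence read following 30 min at room temperature.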

The nature of experiment [11]: qHTS assay to identify small molecule agonists of the hypoxia (HIF-1) signaling pathway - cell viability counter screen (AID 1224844; calls by dose curve; further: nearly all actives have a fitted effect of over 50% in size; further: potency means the concentration at half of the fitted maximal effect). The essentials: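 Cells (HRE-bla ME-180, 2,000 per well) sat 5 hrs at 37C, got compound for 17 hrs, were read for CCF4-AM FRET, and were finally lysed with CellTiter-Glo for a 30 min room-temperature luminescence read.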
Experiment [12] concerns the target Luciferin 4-monooxygenase (Photinus pyralis) (UniProt P08659). Nature of the experiment: qHTS assay to identify small molecule inhibitors of firefly luciferase (AID 1224835). Further: series mostly up to about 120 µM; nearly all actives have a fitted effect of over 25% in size. Put shortly: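 Biochemical qHTS: compounds run as interplate titrations against purified firefly enzyme, with D-luciferin and ATP each at its KM concentration. Light output recorded by CCD imaging.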

The target of experiment [13] is Thyrotropin receptor (Homo sapiens) (UniProt P16473). Nature of the experiment: qHTS assay to identify small molecule agonists of the thyroid stimulating hormone receptor (TSHR) signaling pathway (AID 1224843; calls by dose curve; further: nearly all actives have a fitted effect of over 45% in size). The essentials: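 Steps: seed 800 TSHR-HEK293 cells per well; add test compound and hold 30 min at ambient temperature; dispense cAMP-d2 then anti-cAMP cryptate; incubate 1 h at ambient; measure fluorescence intensity.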

The nature of experiment [14]: qHTS assay to identify small molecule antagonists of the retinoid acid receptor (RAR) signaling pathway - cell viability counter screen (AID 1159551). Further: nearly all actives have a fitted effect of over 35% in size. Further: potency means the concentration at half of the fitted maximal effect. The essentials:
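Retinol-stimulated (1 uM final) C3RL4 cells, compound 6 h, 37 C; readout CellTiter-Glo luminescence (ATP) after 30 min RT incubation.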

Experiment [15] in a line: qHTS assay to identify small molecule antagonists of the retinoic acid receptor (RAR) signaling pathway (AID 1159552; further: nearly all actives have a fitted effect of over 50% in size; further: potency means the concentration at half of the fitted maximal effect). Put shortly: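 Luminescent RARE reporter read-out in C3RL4 cells: 6 hr co-treatment at 37 C of test compounds with retinol at 1 uM final. Cells plated overnight beforehand; luciferase reagent incubated 30 min at room temperature before reading.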

Sequence of Luciferin 4-monooxygenase (Photinus pyralis) (P08659 whole entry, looked up): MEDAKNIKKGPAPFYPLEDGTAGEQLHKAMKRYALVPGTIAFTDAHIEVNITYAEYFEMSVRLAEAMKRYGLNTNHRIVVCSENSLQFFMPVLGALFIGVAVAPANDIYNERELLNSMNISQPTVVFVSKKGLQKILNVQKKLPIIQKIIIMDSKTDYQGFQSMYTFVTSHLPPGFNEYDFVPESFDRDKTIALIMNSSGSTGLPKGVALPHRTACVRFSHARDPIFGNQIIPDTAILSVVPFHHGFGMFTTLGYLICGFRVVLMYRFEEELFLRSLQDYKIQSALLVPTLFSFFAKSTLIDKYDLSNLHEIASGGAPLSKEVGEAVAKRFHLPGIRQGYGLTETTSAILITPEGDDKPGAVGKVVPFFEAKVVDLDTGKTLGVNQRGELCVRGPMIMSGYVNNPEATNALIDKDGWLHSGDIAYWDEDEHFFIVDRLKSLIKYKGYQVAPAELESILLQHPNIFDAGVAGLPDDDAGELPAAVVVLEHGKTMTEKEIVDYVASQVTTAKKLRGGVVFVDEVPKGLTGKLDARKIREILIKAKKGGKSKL
Sequence of Thyrotropin receptor (Homo sapiens) (P16473 whole entry, looked up): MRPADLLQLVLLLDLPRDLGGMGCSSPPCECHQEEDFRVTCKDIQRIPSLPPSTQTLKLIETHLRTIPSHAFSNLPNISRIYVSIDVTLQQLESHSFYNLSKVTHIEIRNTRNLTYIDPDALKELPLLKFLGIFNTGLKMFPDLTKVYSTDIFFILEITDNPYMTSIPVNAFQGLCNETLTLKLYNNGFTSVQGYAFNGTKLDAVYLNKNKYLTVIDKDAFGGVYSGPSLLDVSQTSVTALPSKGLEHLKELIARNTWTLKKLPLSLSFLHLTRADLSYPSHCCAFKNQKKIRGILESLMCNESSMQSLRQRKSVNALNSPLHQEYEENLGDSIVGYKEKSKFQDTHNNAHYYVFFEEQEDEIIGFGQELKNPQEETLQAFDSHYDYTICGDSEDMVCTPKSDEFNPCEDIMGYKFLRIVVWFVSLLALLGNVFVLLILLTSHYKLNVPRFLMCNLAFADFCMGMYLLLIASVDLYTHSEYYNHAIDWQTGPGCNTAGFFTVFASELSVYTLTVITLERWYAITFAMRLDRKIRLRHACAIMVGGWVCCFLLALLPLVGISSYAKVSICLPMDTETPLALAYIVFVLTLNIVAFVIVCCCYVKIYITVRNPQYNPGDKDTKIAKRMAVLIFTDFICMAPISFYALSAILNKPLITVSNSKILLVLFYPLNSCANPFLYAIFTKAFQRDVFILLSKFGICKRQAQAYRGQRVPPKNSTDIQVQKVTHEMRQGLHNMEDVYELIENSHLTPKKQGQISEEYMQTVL
Sequence of Nuclear receptor subfamily 1 group I member 3 (Homo sapiens) (Q14994 whole entry, looked up): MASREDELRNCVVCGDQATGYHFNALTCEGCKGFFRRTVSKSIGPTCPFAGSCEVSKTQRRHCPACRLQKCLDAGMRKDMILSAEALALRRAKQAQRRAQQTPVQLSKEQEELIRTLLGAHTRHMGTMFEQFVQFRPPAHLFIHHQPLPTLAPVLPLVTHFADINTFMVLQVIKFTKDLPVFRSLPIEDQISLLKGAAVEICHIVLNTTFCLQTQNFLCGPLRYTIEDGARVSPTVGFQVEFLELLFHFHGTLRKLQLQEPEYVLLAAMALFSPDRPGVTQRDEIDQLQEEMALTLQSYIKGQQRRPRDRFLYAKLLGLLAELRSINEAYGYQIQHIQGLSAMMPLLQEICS

On to `O=c1oc2ccccc2c(O)c1C1CCCc2ccccc21` (stereo not drawn), for which the Potency entry in experiment [1], in experiment [2], in experiment [3], in experiment [4], in experiment [5] and in experiment [6] was “inactive” each time. Moreover, the Potency result in [7], in [8] and in experiment [11] was “inactive” each time. Further, the Potency in [9] is 54.5 µM (active). Also, in experiment [10], the call was inactive.
Consider `CCCCCCI`, for which the Potency result in [1], in [3], in [4], in experiment [5], in experiment [6] and in experiment [7] was “inactive” throughout. Further, the Potency result in experiment [8] and in [11] was “inactive” in each case.
Regarding `OCCSCSCCO`, the Potency entry in [1], in experiment [3], in [12], in [4], in [5] and in [7] was “inactive” each time. For the same compound, the Potency result in experiment [8], in experiment [13] and in experiment [11] was “inactive” throughout.
As for `CCOP(=S)(Oc1cnc(C(C)(C)C)nc1)OC(C)C` (stereo not drawn), the Potency result in [14], in experiment [15], in [2], in experiment [3], in experiment [12] and in experiment [4] was “inactive” throughout. Besides, the Potency result in [5], in experiment [6], in experiment [8], in [9] and in [11] was “inactive” throughout.
In the case of `Cc1nnc2n1-c1sc(CCC(=O)N3CCOCC3)cc1C(c1ccccc1Cl)=NC2`, the Potency result in experiment [14], in experiment [15], in experiment [2], in experiment [3], in experiment [12] and in [4] was “inactive” throughout. In addition, the Potency entry in experiment [5], in experiment [6], in experiment [8], in experiment [9], in experiment [13] and in [11] was “inactive” in each case. In addition, the outcome in experiment [10] was inactive.
In the case of `[Cl][Sn]([Cl])([Cl])[Cl]`, the Potency entry in [1], in [3], in experiment [12], in experiment [4], in [5] and in experiment [6] was “inactive” in each case. For the same compound, the Potency entry in experiment [7], in [8] and in [11] was “inactive” each time.
Take `CCOc1nc(C(Cl)(Cl)Cl)ns1`: the Potency entry in [14], in [15], in experiment [2], in experiment [3], in experiment [12] and in [4] was “inactive” each time. In addition, the Potency entry in [5], in experiment [7], in [8], in experiment [9] and in experiment [13] was “inactive” each time. Also, in experiment [10], the outcome was inactive.
Regarding `C[C@]1(O)CC[C@H]2[C@@H]3CCC4=CC(=O)CC[C@]4(C)[C@@]3(F)[C@@H](O)C[C@@]21C`, the Potency entry in experiment [1], in experiment [3], in experiment [12], in experiment [4], in experiment [5] and in [8] was “inactive” each time. In addition, the Potency entry in experiment [13] and in experiment [11] was “inactive” in each case.
As for `CN(C)CCc1ccc(O)cc1`, the Potency result in [1], in experiment [3], in [12], in [4], in [5] and in [6] was “inactive” in each case. For the same compound, the Potency result in experiment [8], in experiment [9] and in [13] was “inactive” each time.
Regarding `c1ccc(N2CCNCC2)cc1`, the Potency result in experiment [1], in experiment [3], in experiment [12], in [4], in experiment [5] and in experiment [6] was “inactive” in each case. Besides, the Potency result in experiment [7], in [8], in experiment [13] and in [11] was “inactive” throughout.
In the case of `C=CCC1=C(C)[C@@H](OC(=O)[C@@H]2[C@@H](C=C(C)C)C2(C)C)CC1=O`, the Potency in experiment [14] is 54.5 µM (active); in [15], 27.3 µM (active); in experiment [3] it was 54.5 µM (active); in experiment [11], 54.9 µM (active). In addition, the Potency entry in experiment [2], in experiment [12], in [5], in experiment [6] and in experiment [13] was “inactive” throughout.
Consider `O=C(CCCN1CCC(n2c(=O)[nH]c3ccccc32)CC1)c1ccc(F)cc1`, for which the Potency result in experiment [1], in [12], in [4], in experiment [5], in experiment [6] and in experiment [7] was “inactive” in each case. Moreover, the Potency result in experiment [8], in experiment [13] and in experiment [11] was “inactive” in each case.
